PubChem BioAssay (NCATS)
Inconclusive results are not listed. Activity calls are given as the source filed them. Calls follow the shape of the dose curve; as a rule, active = well fitted curve in the direction sought with a large enough effect; inconclusive = small, poorly fitted or top-dose-only effect, or another doubt; inactive = no such curve, though single readings can be large; an effect the other way counts as inactive or inconclusive.

assay: qHTS of pediatric cancer cell lines to identify multiple opportunities for drug repurposing: Primary screen for SK-N-MC cells (AID 1347093); settings: SK-N-MC viability, CellTiter-Glo luminescence, 48 h; series mostly up to 46 µM
Summary of the method: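 Metabolically active cells were quantified by ATP-dependent luminescence (CellTiter-Glo, 15 min at room temperature) following 48 h treatment. Cells had been plated at 500-1,000 per well and settled for 5 h beforehand.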
Potency is read from the fitted curve at half-maximal effect.

Row | SMILES | Potency
1 | O=C(O)CCCc1c[nH]c2ccccc12 | inactive
2 | Cc1cn2c(-c3cn[nH]c3)cnc2c(Nc2ccc(C(=O)N3CCNCC3)cc2F)n1 | 1.66 µM (active)
3 | CNC(=O)CN1CCC(Oc2cc3c(Nc4cccc(Cl)c4F)ncnc3cc2OC)CC1 | 0.0053 µM (active)
4 | CN(C)CCCN=c1c2ccccc2n(C)c2[nH]c(=O)n(C)c(=O)c12 | 2.96 µM (active)
5 | COc1cc2nccc(Oc3ccc(NC(=O)C4(C(=O)Nc5ccc(F)cc5)CC4)cc3)c2cc1OC | 1.66 µM (active)
6 | COC(=O)Nc1nc2ccc(C(=O)c3ccc(F)cc3)cc2[nH]1 | 0.372 µM (active)
7 | CC(=O)SC[C@@H](C)C(=O)N1CCC[C@H]1C(=O)N[C@@H](Cc1ccccc1)C(=O)O | inactive
8 | CCC[C@H](NC(=O)C(C#N)=Cc1cccc(Br)n1)c1ccccc1 | 18.7 µM (active)
9 | Cc1ccc(C(N)=O)cc1Nc1nccc(-c2cn(C(C)C)c3cnccc23)n1 | 5.9 µM (active)
10 | CCCCOc1c(C(=O)c2c(F)cc(C)cc2F)cnc2n[nH]cc12 | 1.66 µM (active)
11 | CC=CC1=C(C(=O)O)N2C(=O)[C@H](NC(=O)[C@H](N)c3ccc(O)cc3)[C@@H]2SC1 | 23.5 µM (active)
12 | COC(=O)[C@]12CCC(C)(C)C[C@@H]1[C@@H]1C(=O)C=C3[C@@]4(C)C=C(C#N)C(=O)C(C)(C)[C@@H]4CC[C@@]3(C)[C@]1(C)CC2 | 0.372 µM (active)
13 | CNc1nccc(-c2cccnc2Oc2cc(C(=O)Nc3cccc(C(F)(F)F)c3)ccc2C)n1 | 3.72 µM (active)
14 | O=C(c1ccc(Nc2nccc(-c3cc4ccccc4s3)n2)cc1)N1CCC(N2CCCC2)CC1 | 5.26 µM (active)
15 | O=C(O)c1ccc2c(c1)nc(Nc1cccc(Cl)c1)c1ccncc12 | 0.935 µM (active)
16 | CC(C)C[C@H](NC(=O)CNC(=O)c1cc(Cl)ccc1Cl)B(O)O | 0.148 µM (active)

Row | SMILES | Potency
17 | COc1cc2c(cc1-c1c(C)noc1C)ncc1[nH]c(=O)n([C@H](C)c3ccccn3)c12 | 1.18 µM (active)
18 | Cc1cc(N2CCOCC2)cc2[nH]c(-c3c(NC[C@@H](O)c4cccc(Cl)c4)cc[nH]c3=O)nc12 | 0.0118 µM (active)
19 | COc1cc(=C2C=c3ccccc3=N2)[nH]c1=Cc1[nH]c(C)cc1C | 3.72 µM (active)
20 | Cc1cn2cc(C(=O)N(C)CCO)cc(N[C@@H]3CCOc4cccc(C)c43)c2n1 | inactive
21 | CC(NCc1ccc2c(c1)nc(NC(=O)c1ccc(-c3cn[nH]c3)s1)n2CC(C)(C)O)C(C)(C)C (centres undefined) | 0.743 µM (active)
22 | O=C(Cc1ccc(-c2ccc(OCCN3CCOCC3)cc2)cn1)NCc1ccccc1 | 0.0264 µM (active)
23 | Cc1ccc(S(=O)(=O)Nc2cc(Cl)ccc2C(=O)Nc2nc(-c3ccccc3)cs2)cc1 | 7.43 µM (active)
24 | COc1cc2ncn(-c3cc(OCc4ccccc4C(F)(F)F)c(C(N)=O)s3)c2cc1OC | 0.469 µM (active)
25 | Cn1cncc1[C@@](N)(c1ccc(Cl)cc1)c1ccc2c(c1)c(-c1cccc(Cl)c1)cc(=O)n2C | 1.66 µM (active)
26 | CN(C)CC=CC(=O)Nc1cc2c(Nc3ccc(F)c(Cl)c3)ncnc2cc1O[C@H]1CCOC1 | 1.66 µM (active)
27 | O=C(Nc1cc(C(F)(F)F)cc(C(F)(F)F)c1)c1cc(Cl)ccc1O | 0.469 µM (active)
28 | Cc1c(Cn2c(C)nc3c(C(=O)O)cc(N4CCOCC4)cc32)cccc1C(F)(F)F | 0.059 µM (active)
29 | c1cc(-c2cnn3cc(-c4ccc(OCCN5CCCCC5)cc4)cnc23)ccn1 | 9.35 µM (active)
30 | COc1cc2c(NC3CCN(C(C)C)CC3)nc(C3CCCCC3)nc2cc1OCCCN1CCCC1 | 29.6 µM (active)
31 | COc1cc(OC2CCN(C)CC2)ccc1Nc1ncc2c(n1)n(C1CCCC1)c(=O)n2C | 3.32 µM (active)

assay: qHTS of pediatric cancer cell lines to identify multiple opportunities for drug repurposing: Primary screen for BT-37 cells (AID 1347094); settings: BT-37 viability, CellTiter-Glo luminescence, 48 h; series mostly up to 57.3 µM
Summary of the method: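 Primary screen of approved and investigational compounds on cells in growth media at 37 degrees C, 5% CO2. MIPE set at 11-point and NPC set at 8-point dilutions; viability scored by ATP-based luminescence at 48 hours.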

Row | SMILES | Potency
32 | Cc1cn2c(-c3cn[nH]c3)cnc2c(Nc2ccc(C(=O)N3CCNCC3)cc2F)n1 | 17.2 µM (active)
33 | CNC(=O)CN1CCC(Oc2cc3c(Nc4cccc(Cl)c4F)ncnc3cc2OC)CC1 | 0.001 µM (active)
34 | CN(C)CCCN=c1c2ccccc2n(C)c2[nH]c(=O)n(C)c(=O)c12 | 4.85 µM (active)
35 | COc1cc2nccc(Oc3ccc(NC(=O)C4(C(=O)Nc5ccc(F)cc5)CC4)cc3)c2cc1OC | 1.72 µM (active)
36 | CC(=O)SC[C@@H](C)C(=O)N1CCC[C@H]1C(=O)N[C@@H](Cc1ccccc1)C(=O)O | inactive
37 | Cc1ccc(C(N)=O)cc1Nc1nccc(-c2cn(C(C)C)c3cnccc23)n1 | 9.68 µM (active)
38 | CCCCOc1c(C(=O)c2c(F)cc(C)cc2F)cnc2n[nH]cc12 | 17.2 µM (active)
39 | COC(=O)[C@]12CCC(C)(C)C[C@@H]1[C@@H]1C(=O)C=C3[C@@]4(C)C=C(C#N)C(=O)C(C)(C)[C@@H]4CC[C@@]3(C)[C@]1(C)CC2 | 0.685 µM (active)
40 | O=C(c1ccc(Nc2nccc(-c3cc4ccccc4s3)n2)cc1)N1CCC(N2CCCC2)CC1 | 24.3 µM (active)
41 | O=C(O)c1ccc2c(c1)nc(Nc1cccc(Cl)c1)c1ccncc12 | 7.69 µM (active)
42 | CC(C)C[C@H](NC(=O)CNC(=O)c1cc(Cl)ccc1Cl)B(O)O | 0.485 µM (active)
43 | COc1cc2c(cc1-c1c(C)noc1C)ncc1[nH]c(=O)n([C@H](C)c3ccccn3)c12 | 17.2 µM (active)
44 | Cc1cc(N2CCOCC2)cc2[nH]c(-c3c(NC[C@@H](O)c4cccc(Cl)c4)cc[nH]c3=O)nc12 | 24.3 µM (active)
45 | COc1cc(=C2C=c3ccccc3=N2)[nH]c1=Cc1[nH]c(C)cc1C | 7.69 µM (active)
46 | CCc1cc2c(cc1N1CCC(N3CCOCC3)CC1)C(C)(C)c1[nH]c3cc(C#N)ccc3c1C2=O | inactive
47 | Cc1cn2cc(C(=O)N(C)CCO)cc(N[C@@H]3CCOc4cccc(C)c43)c2n1 | inactive
48 | CC(NCc1ccc2c(c1)nc(NC(=O)c1ccc(-c3cn[nH]c3)s1)n2CC(C)(C)O)C(C)(C)C (centres undefined) | 0.485 µM (active)
49 | O=C(Cc1ccc(-c2ccc(OCCN3CCOCC3)cc2)cn1)NCc1ccccc1 | 0.0685 µM (active)
50 | Cc1ccc(S(=O)(=O)Nc2cc(Cl)ccc2C(=O)Nc2nc(-c3ccccc3)cs2)cc1 | 17.2 µM (active)
51 | COc1cc2ncn(-c3cc(OCc4ccccc4C(F)(F)F)c(C(N)=O)s3)c2cc1OC | 19.3 µM (active)
52 | Cn1cncc1[C@@](N)(c1ccc(Cl)cc1)c1ccc2c(c1)c(-c1cccc(Cl)c1)cc(=O)n2C | 21.7 µM (active)
53 | CN(C)CC=CC(=O)Nc1cc2c(Nc3ccc(F)c(Cl)c3)ncnc2cc1O[C@H]1CCOC1 | 21.7 µM (active)
54 | O=C(Nc1cc(C(F)(F)F)cc(C(F)(F)F)c1)c1cc(Cl)ccc1O | 0.968 µM (active)
55 | Cc1c(Cn2c(C)nc3c(C(=O)O)cc(N4CCOCC4)cc32)cccc1C(F)(F)F | inactive
56 | c1cc(-c2cnn3cc(-c4ccc(OCCN5CCCCC5)cc4)cnc23)ccn1 | 17.2 µM (active)
57 | Nc1nc(-c2nn(Cc3ccccc3F)c3ncccc23)nc(N)c1N1CCOCC1 | inactive
58 | COc1cc2c(NC3CCN(C(C)C)CC3)nc(C3CCCCC3)nc2cc1OCCCN1CCCC1 | 30.6 µM (active)
59 | COc1cc2c(Oc3ccc4[nH]c(C)cc4c3F)ncnc2cc1OCCCN1CCCC1 | 24.3 µM (active)
